Source: PubChem BioAssay AID720650 (Broad Institute, 2013)
A number with no mark means an inactive call. Active and inactive are the calls of the source. The rule behind the calls is not given here.

assay: Biochemical counterscreen for C difficile toxins, absence of UDPG, inhibitor dose response (AID 720650); conditions: series mostly up to 19.5 µM; activity change, negative = inhibition: at the top concentration

Structure (SMILES)	activity change, negative = inhibition	AC50
CN(C)c1ccc(C(=O)OCC#CCSc2nnc(-c3cccc4ccccc34)o2)cc1	-7.71%	
C[C@H]1CN([C@@H](C)CO)S(=O)(=O)c2ccc(-c3ccncc3)cc2O[C@H]1CN(C)Cc1ccc(Oc2ccccc2)cc1	-6.4%	
CC(=O)C[C@H]1c2ccccc2S(=O)(=O)N1C1CCCCC1	2.33%	
O=C(Nc1cc(S(=O)(=O)N2CCOCC2)ccc1N1CCOCC1)c1ccccc1Cl		> 39 µM
COc1ccc(CCNC(=O)CCCn2nc(C)n3ccnc3c2=O)cc1OC	-3.57%	
Oc1ccccc1-c1cnc2cccnn12		> 39 µM
O=C(/C=C/c1ccc(O)cc1)c1ccccc1		9.92 µM (active)
CCOc1ccccc1/C=C/c1onc(C)c1S(=O)(=O)N1CCC(C(=O)N2CCCCCC2)CC1	-16.1%	
COc1ccccc1C=C1SC(=S)NC1=O	-7.14%	
CNC(=O)N(O)C1N(/N=C/c2ccc(SC)cc2)C(=S)SC1(C)C (configuration not stated)		> 39 µM
COc1cc(/C=C(/NC(=O)c2ccccc2)C(=O)Nc2ccc(O)cc2)c([N+](=O)[O-])cc1OC		13.9 µM (active)
COc1ccc(NS(=O)CCCc2ccccc2)cc1 (configuration not stated)	-1.77%	
O=C(O)c1ccc(-c2ccc(O)c(F)c2)cc1		13.5 µM (active)
CC(C)C12NC(=O)NC(=O)N1CCS2 (configuration not stated)	-8.68%	
COc1ccc(SC[C@H](C)CN2CC[C@H](NC(=O)OCc3ccccc3)CCC2=O)cc1	6.43%	
CCC(=O)Nc1ccc2c(c1)OC[C@@H](C)N(C(=O)NC(C)C)C[C@H](C)[C@H](OC)CN(C)C2=O	7.18%	
Cc1cccc2sc(NNC(=O)C3COc4ccccc4O3)nc12 (configuration not stated)		0.294 µM (active)
Cc1ccc(S(=O)(=O)Oc2ccc(/C=N/NC(=O)c3nn(C)cc3[N+](=O)[O-])cc2)cc1	-0.306%	
O=C(C[C@H]1CC[C@H]2[C@@H](COC[C@H](O)CN2C(=O)Nc2ccc(Cl)c(Cl)c2)O1)NCc1ccncc1	8.56%	
Cc1ccc(Oc2c(CO)c(-c3ccccc3)nn2C)cc1	-10.8%	
Cc1ccc(/C=C/c2onc(C)c2S(=O)(=O)N2CCC(C(=O)NC(C)(C)C)CC2)cc1	-0.872%	
Nc1ccc(OCCCc2c(N)nc(N)nc2N)cc1		20.1 µM (active)
